# An excerpt weighted towards active compounds, which were near 15% of everything screened.
# 12-LOX inh: inhibitors of human 12S-lipoxygenase ALOX12 | 580,000 tested, 1.1% active | purified 12hLO, xylenol orange hydroperoxide absorbance | Potency, µM (doses to about 108 µM), inactives show top-dose activity change, negative = inhibition, hits mostly inhibitors | P18054
#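 Hydroperoxide product was detected by ferrous iron/xylenol orange as the 573 to 405 nm absorbance ratio. Arachidonic acid at 40 uM (final) was turned over for 30 min at room temperature by 150 nM human 12hLO, pH 7.0 Hepes buffer, after 15 min compound preincubation.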
# VP16 counter: Gal4-VP16 reporter inhibition counter-screen | Drosophila S2 Gal4-VP16 UAS-luciferase, luminescence, 20 h | Potency, µM (series often up to 53.6 µM), for inactives: at the top dose activity, negative = inhibition, hits mostly inhibitors | 310,000 tested, 3.5% active | AID 2546;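 note: Gal4-VP16 expression switched on by copper sulfate through the metallothionein promoter; nearly all actives have a fitted effect of over 50% in size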
# TDP1 cell CPT: DT40-hTDP1 cell growth loss with CPT; chicken DT40 Tdp1-/-;hTDP1 cells + 20 nM CPT, ATP luminescence, 48 h; 420,000 tested, 12% active; Potency, µM (series often up to 46.2 µM), for the others: at the top dose activity change, negative = growth inhibition, most hits filed as inhibitors; note: nearly all actives have a fitted effect of over 55% in size
#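 Chicken DT40 Tdp1-/- cells complemented with human TDP1, 400 cells/well, exposed to compounds plus 20 nM camptothecin for at least 48 h at 37 C; viability read as ATP content by CellTiter-Glo luminescence.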
# DT40 TDP1 no CPT: qHTS for Inhibitors of human tyrosyl-DNA phosphodiesterase 1 (TDP1): qHTS in cells in absence of CPT | 420,000 tested, 15% active | Potency, µM (highest dose often 46.2 µM), for the others: top-dose activity change, negative = growth inhibition, most hits filed as inhibitors | AID 686978, 2013 | DT40 Tdp1-/- hTDP1 cells, no CPT, ATP luminescence, 48 h; note: nearly all actives have a fitted effect of over 55% in size
#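 Seeded 400 DT40-hTDP1 cells/well (vehicle DMSO, no 20 nM CPT); pinned compounds; ≥48 hr at 37 °C; CellTiter-Glo luminescence as viability measure.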
# ELG1 DNA repair: inhibitors of ELG1-dependent DNA repair in HEK293T cells. HEK293T ELG1-luciferase reporter, luminescence, 16 h; DNA damage induced by 5-fluorouridine. Potency, µM (titrated, usually from 46.1 µM), inactives show at the highest dose activity change, negative = inhibition, most hits filed as inhibitors. 330,000 tested, 2.3% active; note: nearly all actives have a fitted effect of over 55% in size
#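 Step one: seed 2,000 cells per well. Step two: pin-transfer compound or DMSO alongside 5-fluorouridine. Step three: incubate 16 hr, 37 °C, 5% CO2. Step four: add ONE-Glo, wait 30 min, read luminescence.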
# RORg inh: blocks mouse ROR gamma transcriptional activity. Potency, µM (titrated, usually from 53.6 µM), for the others: top-dose activity change, negative = inhibition, most hits filed as inhibitors. 310,000 tested, 5.4% active. AID 2551. P51450. Drosophila S2 Gal4-RORgamma UAS-luciferase reporter, 20 h; note: nearly all actives have a fitted effect of over 60% in size
# Target sequence (P51450 whole entry, looked up, the tested form may be a part): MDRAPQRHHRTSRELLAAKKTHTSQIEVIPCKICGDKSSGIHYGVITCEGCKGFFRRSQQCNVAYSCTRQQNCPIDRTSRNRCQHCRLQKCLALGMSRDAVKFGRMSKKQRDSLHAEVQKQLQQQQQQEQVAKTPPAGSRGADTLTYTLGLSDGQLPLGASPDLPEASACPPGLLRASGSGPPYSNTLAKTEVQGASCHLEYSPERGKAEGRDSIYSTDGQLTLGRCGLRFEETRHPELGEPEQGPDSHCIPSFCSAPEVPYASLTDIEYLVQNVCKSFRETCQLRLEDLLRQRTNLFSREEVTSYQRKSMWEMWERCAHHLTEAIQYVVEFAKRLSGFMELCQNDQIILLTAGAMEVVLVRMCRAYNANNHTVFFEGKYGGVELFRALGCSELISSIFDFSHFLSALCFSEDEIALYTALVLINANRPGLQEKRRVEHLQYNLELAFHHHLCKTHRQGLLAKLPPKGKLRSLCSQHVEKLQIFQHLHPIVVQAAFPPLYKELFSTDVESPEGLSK
#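 A Gal4/UAS one-hybrid system in insect cells: metallothionein-promoter Gal4–ROR gamma fusion plus Photinus luciferase reporter. Copper sulfate 700 uM final, 20 hr ambient incubation, luminescent detection after 10 min with reagent.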
# Starred values were filed as active, the others as inactive; ? = inconclusive; / = not tested or not shown; [ ] = another dose, or the depositor's remark. Calls come from the whole dose curve; as a rule, active = well fitted curve in the direction sought with a large enough effect; inconclusive = small, poorly fitted or top-dose-only effect, or another doubt; inactive = no such curve, though single readings can be large; an effect the other way counts as inactive or inconclusive. % is set by controls: 0 for no effect and ±100 for the full control effect; potency is the fitted concentration of half-maximal effect.
SMILES,12-LOX inh,VP16 counter,TDP1 cell CPT,DT40 TDP1 no CPT,ELG1 DNA repair,RORg inh
Cc1ccc(CCNC(=O)c2cccn2-c2nnc(N3CCCCC3)s2)cc1,-12.8%,/,/,/,/,/
c1ccc(Sc2nc(N3CCCCC3)nc(N3CCCCC3)n2)nc1,6.2%,-29.0%,?,18.4µM*,/,-36.7%
COc1cc2c(c(OC)c1OC)-c1ccc(NC(=O)c3ccccc3)c(=O)cc1[C@@H](NC(C)=O)CC2,-17.0%,12.0%,3.3%,-9.0%,?,2.3%
CCOc1cccc(/C=C/c2ccc3cccc(O)c3n2)c1O,?,?,14.6µM*,20.6µM*,?,3.55µM*
CCC/C=C/c1ccc(CN2C(CC(C)C)C(=O)N(Cc3cn(CCOCOC)nn3)CCS2(=O)=O)cc1 (centres undefined),-15.8%,/,-15.1%,-27.4%,/,/
O=C(c1ccc2c(c1)OCO2)c1cn(Cc2ccc(Cl)cc2)c2ccc(F)cc2c1=O,-63.2%,/,?,20.6µM*,/,/
N#CCCN(Cc1cccnc1)C(=O)c1sc2cc(F)ccc2c1Cl,-5.6%,?,?,14.6µM*,-10.7%,-16.0%
CC(C)(Oc1ccc(Cl)cc1)C(=O)N(Cc1ccccc1)c1ccccn1,12.9%,1.3%,?,18.4µM*,-12.0%,-9.0%[10 µM]
COc1cc(C(=O)O)ccc1OCc1ccccc1,12.8%,/,/,/,/,/
CCCn1c(-c2cc(OC)c(OC)c(OC)c2)nc2c1c(=O)[nH]c(=O)n2Cc1ccccc1,?,-1.4%,3.26µM*,-97.5%,?,?
Cc1c(Cl)cccc1NC(=O)Cn1nc(C)n2cccc2c1=O,-20.4%,-0.7%,-0.8%,28.0%,27.5%,1.6%
COc1ccc(Cn2cc(C(=O)c3ccc(F)cc3)c(=O)c3cc4c(cc32)OCCO4)cc1,-20.0%,/,?,?,/,/
Cc1nn(-c2ccccc2)c(C)c1/C=N/n1c(-c2ccncc2)n[nH]c1=S,?,0.7%,-2.6%,-19.0%,5.2%,-28.4%
CC1C(=O)N(Cc2ncc(-c3ccccc3)o2)C(=O)N1c1ccc(F)cc1 (centres undefined),0.1%,/,/,/,/,/
COc1cc(Br)c(C(=O)c2nccc3cc(OC)c(OC)cc23)cc1OC,1.6%,/,23.1µM*,18.4µM*,-9.5%,/
COC(=O)c1ccc(NC(=S)N2CCN(Cc3ccccc3)CC2)cc1,-17.8%,?,-19.7%,-4.7%,?,3.3%
O=S(=O)(c1ccccc1)c1nnn2c1nc(NC1CCN(Cc3ccccc3)CC1)c1ccccc12,0.3%,-4.5%,5.8µM*,8.2µM*,?,-7.2%
O=C(CN1CCN(c2ccc(O)cc2)CC1)Nc1cc([N+](=O)[O-])ccc1Cl,-29.6%,?,20.6µM*,20.6µM*,-20.8%,-3.7%
COc1ccc(-n2ncc(C(=O)Nc3ccc4c(c3)OCCO4)c2C2CCN(C(=O)OC(C)(C)C)CC2)cc1,-10.2%,/,20.6µM*,16.4µM*,/,/
Cc1cnc(-c2ccccc2)n1CCNS(=O)(=O)c1ccccc1,33.2%,/,/,/,/,/
C(=Nc1ccccc1-c1ccccc1N=Cc1ccc2ccccc2c1)c1ccc2ccccc2c1,-18.1%,/,/,/,/,/
COc1ccc(-c2noc([C@@H]3CCCN3C(=O)c3cccc(F)c3)n2)cc1OC,28.8%,/,/,/,/,/
COc1cc(N)c(C(=O)c2nccc3cc(OC)c(OC)cc23)cc1OC,?,-7.6%,9.8%,-19.9%,14.8%,-1.0%
NC(=O)C1CCN(CC(=O)c2c[nH]c3ccc(F)cc23)CC1,?,15.8µM*,8.6%,5.3%,4.3%,-34.8%
CC(NC(=S)NC1CCC(C(C)(C)C)CC1)c1ccccc1 (centres undefined),?,2.82µM*,?,?,-0.5%,1.58µM*
Cc1cc(C)cc(Oc2nc(C(F)(F)F)nc3ccccc23)c1,13.9%,-7.0%,18.4µM*,20.6µM*,-4.6%,?

# Bioassay records from PubChem BioAssay.
